From PubChem BioAssay AID2158 (National Center for Advancing Translational Sciences (NCATS), 2009) come the findings set out here.

Molecules are shown by their SMILES. Where “and” joins values, the source holds several entries; their conditions need not be identical. Equal values may be shown once. Inconclusive results are not listed. Calls of active or inactive are those of the source. The call rests on the fitted dose curve; in most records, active means well fitted inhibition curve with a large enough effect; inconclusive means small, poorly fitted or top-dose-only effect; inactive means no such curve, though single readings can be large or run the other way.
Potency means the concentration at half of the fitted maximal effect.

Sequence of Cruzipain (Trypanosoma cruzi) (P25779 123-467 limits assumed): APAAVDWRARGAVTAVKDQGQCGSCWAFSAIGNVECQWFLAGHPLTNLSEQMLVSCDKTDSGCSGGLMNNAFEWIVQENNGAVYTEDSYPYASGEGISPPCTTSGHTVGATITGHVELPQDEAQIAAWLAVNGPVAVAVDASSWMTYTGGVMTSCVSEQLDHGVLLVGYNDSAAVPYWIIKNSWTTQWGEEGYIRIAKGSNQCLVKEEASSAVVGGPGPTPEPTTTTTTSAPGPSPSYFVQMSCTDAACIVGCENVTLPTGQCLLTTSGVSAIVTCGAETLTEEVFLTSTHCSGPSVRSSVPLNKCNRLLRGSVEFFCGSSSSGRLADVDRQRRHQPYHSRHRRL

In the test the target is Cruzipain (Trypanosoma cruzi) (UniProt P25779). As to the kind of experiment: Confirmation qHTS Assay for Inhibitors of Cruzain. Further: nearly all actives have a fitted effect of over 40% in size.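 On activity change, negative = inhibition: plate controls were uninhibited enzyme control for no effect and buffer wells lacking enzyme for full effect.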 The conditions noted are these: purified cruzain, Z-FR-AMC fluorescence, 0.01% Triton. In outline:
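Reaction progress from the 60 s rise in AMC fluorescence (ex 360, em 450 nm) after adding 2 uM Z-FR-AMC. Before this, 1.5 nM cruzain sat 15 min at room temperature with compound in pH 5.5 acetate buffer with 5 mM DTT and 0.01% Triton X-100.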
Background: qHTS replaces the single test concentration by a dilution series.
With `O=C(Cc1nnc(CNC(=O)c2ccccc2)s1)Nc1ccc(C(F)(F)F)cc1Cl`, the activity change, negative = inhibition is -3.96% (inactive).
Consider `O=C(NCc1ccc2c(c1)OCO2)c1ccc2c(c1)N(Cc1cccc(Cl)c1)C(=O)c1ccccc1S2`, for which the activity change, negative = inhibition was 3.57% (inactive).
Take `c1ccc(CN(Cc2ccccc2)Cc2nnc(-c3cc4ccccc4[nH]3)o2)cc1`: the activity change, negative = inhibition is -7.39% (inactive).
With `N=c1c(C(=O)NCc2ccc(F)cc2)cc2c(=O)n3ccccc3nc2n1CC1CCCO1` (configuration not stated), the activity change, negative = inhibition was -76.7% (inactive).
In the case of `O=C(Nc1ccc(-n2nncc2-c2ccccc2)cc1)c1ccccc1`, the activity change, negative = inhibition is -9.78% (inactive).
`COc1cccc(Nc2nc(C#N)nc(NC3CCCC3)n2)c1`: the Potency is 199 nM (active).
On to `N#Cc1nc(NCCCCO)nc(Nc2ccccc2)n1`, for which the Potency is 891 nM (active).
Regarding `O=C(NCCCO)c1ccc2nc(-c3ccco3)c(-c3ccco3)nc2c1`, the Potency was 12600 nM (active).
`C/C(CC(=O)Nc1cc(Cl)ccc1Cl)=N\NC(N)=S`: the Potency is 1120 nM (active).
Same read-out and setting: the value for `N#Cc1nc(NCC2CC2)nc(Nc2ccccc2)n1` was 891 nM (active).
For `O=C(CNC(=O)c1ccc(-c2ccccc2)cc1)OC(C(=O)Nc1cc(C(F)(F)F)ccc1Cl)c1ccccc1` (configuration not stated), the activity change, negative = inhibition is -19.3% (inactive).
With `Cc1ccc(S(=O)(=O)NC(N)=NCCC[C@@H](N)C(=O)Nc2cc(C(F)(F)F)ccc2Cl)cc1`, the activity change, negative = inhibition was -17.2% (inactive).
`O=C(CNC(=O)c1ccccc1)OC(C(=O)Nc1cc([N+](=O)[O-])ccc1F)c1ccccc1` (configuration not stated): the Potency is 12600 nM (active).
`N#Cc1nc(Nc2ccc(Br)cc2)nc(NC2CCCC2)n1`: the Potency was 501 nM (active).
On to `Cc1ccccc1OCC(=O)NCC(=O)OCc1cccc2ccccc12`, for which the activity change, negative = inhibition was -2.79% (inactive).
Consider `Cc1cc(C)cc(OCCCn2c(CCNC(=O)C3CCCCC3)nc3ccccc32)c1`, for which the Potency is 891 nM (active).
Turning to `CC(C)(C)OC(=O)Cc1nnc(-c2nc3ccccc3[nH]2)s1`, the activity change, negative = inhibition was -9.29% (inactive).
Turning to `N#Cc1nc(Nc2cccc(Cl)c2)c2ncn(C3CCCC3)c2n1`, the Potency was 50.1 nM (active).
In the case of `Cc1ccc(C(=O)NCCn2c(N)c(C#N)c3nc4ccccc4nc32)cc1`, the activity change, negative = inhibition was -28.5% (inactive).
In the case of `CC(=O)n1cc(/C=C2/N=C(c3ccccc3)OC2=O)c2ccccc21`, the Potency is 794 nM (active).
Still for that read-out and setting: next, `CCn1cnc2c(Nc3cc(F)cc(F)c3)nc(C#N)nc21`: 10 nM (active).
The same measure, in the same setting: next, `CCOC(=O)CNc1nc(C#N)nc(N2CCOCC2)n1`: 4.47 µM (active) and 6.31 µM (active).
